Reference: ChEMBL document CHEMBL1961873, “Compounds: GSK PKIS; Assays: Nanosyn kinase panel” (2012)

Assays:
[1] = target: Sphingosine kinase 1 (Homo sapiens) (UniProt Q9NYA1); settings: at 1 µM;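 further: mean SPHK1 inhibition value reported from the GSK PKIS kinase panel screen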
[2] = target: T1, Sphingosine kinase 2 (Homo sapiens) (UniProt Q9NRA0); settings: at 0.1 µM
T1 sequence (whole entry): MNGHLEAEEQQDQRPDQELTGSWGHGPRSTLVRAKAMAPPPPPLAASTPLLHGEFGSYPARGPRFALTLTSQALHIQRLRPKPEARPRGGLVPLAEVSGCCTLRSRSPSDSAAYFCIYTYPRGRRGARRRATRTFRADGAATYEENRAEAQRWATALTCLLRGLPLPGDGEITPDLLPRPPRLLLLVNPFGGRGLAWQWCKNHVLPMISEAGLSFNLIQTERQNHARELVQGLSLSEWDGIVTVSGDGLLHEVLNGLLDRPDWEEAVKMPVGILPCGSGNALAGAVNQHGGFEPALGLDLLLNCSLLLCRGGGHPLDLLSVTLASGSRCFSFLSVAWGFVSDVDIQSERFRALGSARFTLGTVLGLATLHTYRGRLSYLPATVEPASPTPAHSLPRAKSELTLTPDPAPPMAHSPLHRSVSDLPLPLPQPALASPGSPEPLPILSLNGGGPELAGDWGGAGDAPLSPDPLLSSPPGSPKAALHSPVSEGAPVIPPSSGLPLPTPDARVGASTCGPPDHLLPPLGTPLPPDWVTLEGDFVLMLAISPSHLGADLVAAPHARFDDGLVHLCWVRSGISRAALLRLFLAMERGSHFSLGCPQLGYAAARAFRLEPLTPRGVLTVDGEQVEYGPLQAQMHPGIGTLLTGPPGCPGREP

[3] = target: T1, Sphingosine kinase 2 (Homo sapiens); settings: at 1 µM
[4] = target: Casein kinase II subunit alpha (Homo sapiens) (UniProt P68400); settings: at 0.1 µM
[5] = target: Casein kinase II subunit alpha (Homo sapiens) (UniProt P68400); settings: at 1 µM
[6] = target: T2, Inhibitor of nuclear factor kappa-B kinase subunit alpha (Homo sapiens) (UniProt O15111); settings: at 0.1 µM
T2 sequence (whole entry): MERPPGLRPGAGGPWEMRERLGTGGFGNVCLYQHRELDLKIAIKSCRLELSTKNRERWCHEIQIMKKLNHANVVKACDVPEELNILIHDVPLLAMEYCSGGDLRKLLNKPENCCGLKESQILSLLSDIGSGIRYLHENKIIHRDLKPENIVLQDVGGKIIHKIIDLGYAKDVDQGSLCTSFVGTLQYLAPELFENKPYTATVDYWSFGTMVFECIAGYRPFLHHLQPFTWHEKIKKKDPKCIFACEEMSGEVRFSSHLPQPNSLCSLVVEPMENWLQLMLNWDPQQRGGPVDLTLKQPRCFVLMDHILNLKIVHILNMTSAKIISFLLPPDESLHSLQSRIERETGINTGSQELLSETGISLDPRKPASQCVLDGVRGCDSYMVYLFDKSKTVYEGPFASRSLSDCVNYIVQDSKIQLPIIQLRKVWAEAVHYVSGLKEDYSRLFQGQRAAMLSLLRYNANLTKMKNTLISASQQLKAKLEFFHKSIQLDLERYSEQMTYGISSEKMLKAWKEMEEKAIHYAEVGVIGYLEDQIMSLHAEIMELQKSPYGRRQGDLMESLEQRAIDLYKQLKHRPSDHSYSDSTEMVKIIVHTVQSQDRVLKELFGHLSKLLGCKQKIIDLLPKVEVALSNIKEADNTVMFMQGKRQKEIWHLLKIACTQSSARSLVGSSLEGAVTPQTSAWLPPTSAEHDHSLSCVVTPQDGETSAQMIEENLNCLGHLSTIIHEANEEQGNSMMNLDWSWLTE

[7] = target: T2, Inhibitor of nuclear factor kappa-B kinase subunit alpha (Homo sapiens); settings: at 1 µM
[8] = target: T3, Inhibitor of nuclear factor kappa-B kinase subunit beta (Homo sapiens) (UniProt O14920); settings: at 0.1 µM
T3 sequence (whole entry): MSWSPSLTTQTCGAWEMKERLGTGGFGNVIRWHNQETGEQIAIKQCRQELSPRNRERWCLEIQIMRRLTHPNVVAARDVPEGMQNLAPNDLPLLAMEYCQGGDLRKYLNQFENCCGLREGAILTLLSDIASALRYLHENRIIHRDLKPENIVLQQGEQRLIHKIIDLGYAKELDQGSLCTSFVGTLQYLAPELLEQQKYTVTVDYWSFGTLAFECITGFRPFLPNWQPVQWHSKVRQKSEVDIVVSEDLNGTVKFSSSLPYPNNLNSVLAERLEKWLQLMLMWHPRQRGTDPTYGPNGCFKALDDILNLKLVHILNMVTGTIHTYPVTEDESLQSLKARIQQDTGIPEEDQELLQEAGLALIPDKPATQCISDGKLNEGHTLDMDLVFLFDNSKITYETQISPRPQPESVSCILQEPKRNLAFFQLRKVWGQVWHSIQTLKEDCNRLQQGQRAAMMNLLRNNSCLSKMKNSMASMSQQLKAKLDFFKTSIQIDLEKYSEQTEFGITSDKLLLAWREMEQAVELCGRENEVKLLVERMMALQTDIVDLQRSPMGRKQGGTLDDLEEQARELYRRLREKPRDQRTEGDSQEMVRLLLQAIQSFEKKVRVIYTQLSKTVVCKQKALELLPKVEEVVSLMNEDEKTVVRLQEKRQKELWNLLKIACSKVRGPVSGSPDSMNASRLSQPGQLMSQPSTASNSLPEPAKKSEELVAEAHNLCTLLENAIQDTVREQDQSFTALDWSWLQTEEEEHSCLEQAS

[9] = target: T3, Inhibitor of nuclear factor kappa-B kinase subunit beta (Homo sapiens); settings: at 1 µM
[10] = target: T4, Inhibitor of nuclear factor kappa-B kinase subunit epsilon (Homo sapiens) (UniProt Q14164); settings: at 0.1 µM
T4 sequence (whole entry): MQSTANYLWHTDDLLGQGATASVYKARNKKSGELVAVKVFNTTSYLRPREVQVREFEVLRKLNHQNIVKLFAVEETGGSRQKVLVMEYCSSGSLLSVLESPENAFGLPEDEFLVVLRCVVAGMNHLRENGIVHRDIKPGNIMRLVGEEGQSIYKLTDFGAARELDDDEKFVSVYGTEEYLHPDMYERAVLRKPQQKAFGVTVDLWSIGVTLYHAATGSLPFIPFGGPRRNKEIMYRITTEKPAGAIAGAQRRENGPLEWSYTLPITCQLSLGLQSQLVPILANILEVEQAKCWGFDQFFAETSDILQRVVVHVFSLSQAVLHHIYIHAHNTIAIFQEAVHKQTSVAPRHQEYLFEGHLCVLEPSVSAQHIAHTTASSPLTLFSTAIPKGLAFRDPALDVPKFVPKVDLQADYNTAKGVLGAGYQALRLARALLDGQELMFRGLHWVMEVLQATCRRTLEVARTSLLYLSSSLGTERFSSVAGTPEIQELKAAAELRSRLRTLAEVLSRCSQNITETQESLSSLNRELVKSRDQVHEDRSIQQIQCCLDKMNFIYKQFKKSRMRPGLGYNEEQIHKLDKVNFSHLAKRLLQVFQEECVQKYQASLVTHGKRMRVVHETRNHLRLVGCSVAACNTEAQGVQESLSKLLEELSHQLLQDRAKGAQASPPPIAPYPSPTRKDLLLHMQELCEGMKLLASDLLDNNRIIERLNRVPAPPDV

[11] = target: T4, Inhibitor of nuclear factor kappa-B kinase subunit epsilon (Homo sapiens); settings: at 1 µM
[12] = target: T5, Serine/threonine-protein kinase Nek1 (Homo sapiens) (UniProt Q96PY6); settings: at 0.1 µM
T5 sequence (whole entry): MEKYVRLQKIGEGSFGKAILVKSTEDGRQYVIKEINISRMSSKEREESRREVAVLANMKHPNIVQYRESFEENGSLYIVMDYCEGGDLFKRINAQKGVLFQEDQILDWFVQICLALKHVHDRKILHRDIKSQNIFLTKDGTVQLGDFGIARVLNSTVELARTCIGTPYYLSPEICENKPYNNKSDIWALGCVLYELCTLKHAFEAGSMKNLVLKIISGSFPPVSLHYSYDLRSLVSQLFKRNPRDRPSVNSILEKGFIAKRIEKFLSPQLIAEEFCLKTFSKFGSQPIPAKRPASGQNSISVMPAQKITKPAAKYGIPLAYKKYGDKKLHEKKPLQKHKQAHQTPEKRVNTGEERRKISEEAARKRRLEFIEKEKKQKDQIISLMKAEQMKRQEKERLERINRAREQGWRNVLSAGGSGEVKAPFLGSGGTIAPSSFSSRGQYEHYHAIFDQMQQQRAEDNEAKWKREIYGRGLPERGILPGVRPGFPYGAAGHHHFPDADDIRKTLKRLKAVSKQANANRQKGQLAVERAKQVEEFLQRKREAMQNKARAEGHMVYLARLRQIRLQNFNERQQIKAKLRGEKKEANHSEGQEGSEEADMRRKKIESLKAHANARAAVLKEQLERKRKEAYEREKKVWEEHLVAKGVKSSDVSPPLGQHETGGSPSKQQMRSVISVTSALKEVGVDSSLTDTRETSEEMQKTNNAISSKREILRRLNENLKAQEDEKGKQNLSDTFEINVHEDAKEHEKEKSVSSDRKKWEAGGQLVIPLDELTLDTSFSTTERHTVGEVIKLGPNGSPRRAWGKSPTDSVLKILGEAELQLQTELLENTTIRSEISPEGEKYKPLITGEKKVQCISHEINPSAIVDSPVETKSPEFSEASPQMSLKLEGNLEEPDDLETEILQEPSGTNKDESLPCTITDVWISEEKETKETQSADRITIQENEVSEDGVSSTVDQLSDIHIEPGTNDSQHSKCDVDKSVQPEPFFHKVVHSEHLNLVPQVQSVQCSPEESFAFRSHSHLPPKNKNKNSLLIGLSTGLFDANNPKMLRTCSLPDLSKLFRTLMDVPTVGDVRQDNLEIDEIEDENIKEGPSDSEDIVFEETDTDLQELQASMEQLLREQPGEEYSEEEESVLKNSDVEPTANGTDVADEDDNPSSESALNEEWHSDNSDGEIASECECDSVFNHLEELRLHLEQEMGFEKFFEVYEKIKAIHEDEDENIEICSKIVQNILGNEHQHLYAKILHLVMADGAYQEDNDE

[13] = target: T5, Serine/threonine-protein kinase Nek1 (Homo sapiens); settings: at 1 µM
[14] = target: T6, Serine/threonine-protein kinase Nek2 (Homo sapiens) (UniProt P51955); settings: at 0.1 µM
T6 sequence (whole entry): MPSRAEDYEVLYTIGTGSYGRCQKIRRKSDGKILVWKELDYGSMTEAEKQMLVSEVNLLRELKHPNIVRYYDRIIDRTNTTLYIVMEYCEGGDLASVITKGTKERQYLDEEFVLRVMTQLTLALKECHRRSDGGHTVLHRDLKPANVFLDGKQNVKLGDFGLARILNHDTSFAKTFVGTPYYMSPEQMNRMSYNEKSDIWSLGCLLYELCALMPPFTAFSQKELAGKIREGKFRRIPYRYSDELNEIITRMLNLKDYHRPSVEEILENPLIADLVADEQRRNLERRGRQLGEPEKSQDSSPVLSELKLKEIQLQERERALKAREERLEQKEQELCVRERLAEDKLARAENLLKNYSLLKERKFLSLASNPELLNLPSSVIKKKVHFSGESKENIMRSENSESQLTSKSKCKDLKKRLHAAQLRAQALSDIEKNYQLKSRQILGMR

[15] = target: T6, Serine/threonine-protein kinase Nek2 (Homo sapiens); settings: at 1 µM
[16] = target: Serine/threonine-protein kinase Nek6 (Homo sapiens) (UniProt Q9HC98); settings: at 0.1 µM
[17] = target: Serine/threonine-protein kinase Nek6 (Homo sapiens) (UniProt Q9HC98); settings: at 1 µM
[18] = target: Serine/threonine-protein kinase Nek7 (Homo sapiens) (UniProt Q8TDX7); settings: at 0.1 µM
[19] = target: Serine/threonine-protein kinase Nek7 (Homo sapiens) (UniProt Q8TDX7); settings: at 1 µM
[20] = target: T7, Serine/threonine-protein kinase Nek9 (Homo sapiens) (UniProt Q8TD19); settings: at 0.1 µM;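 further: reported value is the mean percent inhibition of NEK9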
T7 sequence (whole entry): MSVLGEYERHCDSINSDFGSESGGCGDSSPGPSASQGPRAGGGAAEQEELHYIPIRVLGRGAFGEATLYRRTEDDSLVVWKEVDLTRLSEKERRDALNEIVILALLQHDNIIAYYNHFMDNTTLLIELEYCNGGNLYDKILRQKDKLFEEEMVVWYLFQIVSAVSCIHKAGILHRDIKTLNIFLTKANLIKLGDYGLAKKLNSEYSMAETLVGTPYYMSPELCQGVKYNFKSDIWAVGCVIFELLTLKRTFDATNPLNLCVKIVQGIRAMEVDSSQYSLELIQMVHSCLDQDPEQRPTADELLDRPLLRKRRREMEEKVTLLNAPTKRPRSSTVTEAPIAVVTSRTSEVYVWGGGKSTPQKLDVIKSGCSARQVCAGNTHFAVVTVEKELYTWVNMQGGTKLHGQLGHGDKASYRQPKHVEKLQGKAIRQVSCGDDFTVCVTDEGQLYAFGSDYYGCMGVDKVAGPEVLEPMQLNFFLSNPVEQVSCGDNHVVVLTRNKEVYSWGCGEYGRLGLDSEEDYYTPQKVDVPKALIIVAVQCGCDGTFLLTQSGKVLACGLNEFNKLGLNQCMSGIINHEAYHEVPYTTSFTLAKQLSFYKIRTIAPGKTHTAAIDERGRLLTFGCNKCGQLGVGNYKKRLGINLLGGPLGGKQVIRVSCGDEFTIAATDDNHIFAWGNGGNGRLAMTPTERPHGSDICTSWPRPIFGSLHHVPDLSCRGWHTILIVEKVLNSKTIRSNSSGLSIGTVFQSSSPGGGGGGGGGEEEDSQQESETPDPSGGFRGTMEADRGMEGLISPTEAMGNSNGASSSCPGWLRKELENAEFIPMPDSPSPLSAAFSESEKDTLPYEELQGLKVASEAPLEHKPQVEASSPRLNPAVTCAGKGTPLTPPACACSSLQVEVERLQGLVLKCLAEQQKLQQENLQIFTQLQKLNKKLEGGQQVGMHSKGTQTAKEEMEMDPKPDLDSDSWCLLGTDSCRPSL

Serine/threonine-protein kinase Nek6 (Homo sapiens), sequence (Q9HC98 whole entry): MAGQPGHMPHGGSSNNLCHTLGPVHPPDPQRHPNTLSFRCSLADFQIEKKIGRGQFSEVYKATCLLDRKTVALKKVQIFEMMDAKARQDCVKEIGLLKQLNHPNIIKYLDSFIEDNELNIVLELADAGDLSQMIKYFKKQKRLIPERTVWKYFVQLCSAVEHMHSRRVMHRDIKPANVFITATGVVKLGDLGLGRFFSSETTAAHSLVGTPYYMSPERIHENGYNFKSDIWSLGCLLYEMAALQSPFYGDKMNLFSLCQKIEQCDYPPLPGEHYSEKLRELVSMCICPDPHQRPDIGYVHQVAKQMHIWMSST
Serine/threonine-protein kinase Nek7 (Homo sapiens), sequence (Q8TDX7 whole entry, looked up): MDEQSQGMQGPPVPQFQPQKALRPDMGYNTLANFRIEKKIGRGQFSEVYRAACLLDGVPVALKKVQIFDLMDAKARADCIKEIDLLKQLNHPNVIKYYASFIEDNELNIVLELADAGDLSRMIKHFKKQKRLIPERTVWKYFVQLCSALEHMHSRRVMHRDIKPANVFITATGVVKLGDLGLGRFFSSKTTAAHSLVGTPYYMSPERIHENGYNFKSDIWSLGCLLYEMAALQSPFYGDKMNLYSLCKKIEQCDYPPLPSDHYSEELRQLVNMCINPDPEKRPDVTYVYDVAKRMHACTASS
Casein kinase II subunit alpha (Homo sapiens), sequence (P68400 whole entry, looked up): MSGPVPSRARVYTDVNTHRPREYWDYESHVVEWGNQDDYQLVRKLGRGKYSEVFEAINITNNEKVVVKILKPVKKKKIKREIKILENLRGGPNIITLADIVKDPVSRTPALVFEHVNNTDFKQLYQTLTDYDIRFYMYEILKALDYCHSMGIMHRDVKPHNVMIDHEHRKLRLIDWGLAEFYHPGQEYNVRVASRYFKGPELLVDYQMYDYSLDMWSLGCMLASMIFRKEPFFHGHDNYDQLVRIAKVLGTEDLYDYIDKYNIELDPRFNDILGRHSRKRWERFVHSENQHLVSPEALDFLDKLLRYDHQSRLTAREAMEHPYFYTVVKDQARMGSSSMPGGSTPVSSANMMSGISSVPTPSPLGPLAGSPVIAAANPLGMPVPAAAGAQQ
Sphingosine kinase 1 (Homo sapiens), sequence (Q9NYA1 whole entry): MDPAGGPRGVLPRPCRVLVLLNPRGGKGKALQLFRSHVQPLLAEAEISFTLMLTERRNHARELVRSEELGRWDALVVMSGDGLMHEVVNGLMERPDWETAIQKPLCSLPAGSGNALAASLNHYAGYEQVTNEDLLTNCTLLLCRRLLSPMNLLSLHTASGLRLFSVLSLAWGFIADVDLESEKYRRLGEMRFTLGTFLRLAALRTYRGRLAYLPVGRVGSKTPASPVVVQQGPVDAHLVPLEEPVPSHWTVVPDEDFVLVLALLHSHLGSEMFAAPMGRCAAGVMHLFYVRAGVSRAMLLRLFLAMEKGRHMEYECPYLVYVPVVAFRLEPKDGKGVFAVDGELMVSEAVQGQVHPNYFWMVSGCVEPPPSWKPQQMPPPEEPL

Q: How did the inhibition [1] turn out when `N#Cc1c(NC(=O)c2cccc3ccccc23)sc2c1CCCC2` was run?
A: -0.69%

Q: And the inhibition [2]?
A: 1.73%

Q: And the inhibition [3]?
A: 0.03%

Q: What about the inhibition [4] of the same compound?
A: 1.53%

Q: What about the inhibition [5] of the same compound?
A: -0.03%

Q: And the inhibition [6]?
A: 5.48%

Q: And the inhibition [7]?
A: 6.29%

Q: What about the inhibition [8] of the same compound?
A: 3.31%

Q: And the inhibition [9]?
A: 2.19%

Q: What about the inhibition [10] of the same compound?
A: 4.91%

Q: What about the inhibition [11] of the same compound?
A: 1.87%

Q: What about the inhibition [12] of the same compound?
A: 1.19%

Q: What about the inhibition [13] of the same compound?
A: 1.42%

Q: What about the inhibition [14] of the same compound?
A: 3.93%

Q: And the inhibition [15]?
A: 4.37%

Q: And the inhibition [16]?
A: 3.32%

Q: What about the inhibition [17] of the same compound?
A: 1.3%

Q: And the inhibition [18]?
A: 5.78%

Q: What about the inhibition [19] of the same compound?
A: 3.68%

Q: And the inhibition [20]?
A: 5.96%
